According to PubChem BioAssay (NCI):
The panel holds about 79,000 compounds, 15% with a hit somewhere; the sample as a whole holds those more often. The source made the active and inactive calls. Rule as the data show it: active = growth inhibition above about 70%; inactive = the rest.

Assays:
[1] = NCI Yeast Anticancer Drug Screen. Data for the rad50 strain (AID 155);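 also: 0% = growth of vehicle-only cultures of the same strain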; details: S. cerevisiae rad50 strain growth inhibition, hits give high values; at 50.0 µM unless noted
How it was run: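 A DNA repair-deficient yeast mutant serves as the test organism; compound-induced growth inhibition is calculated against vehicle-treated cells.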

[2] = NCI Yeast Anticancer Drug Screen. Data for the mec2-1 strain (AID 157); details: S. cerevisiae mec2-1 strain, hits give high values; at 50.0 µM unless noted
How it was run: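 Cells of the genetically defined mec2-1 yeast strain are incubated with test compound. Inhibition of growth is calculated against vehicle-treated controls.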

[3] = NCI Yeast Anticancer Drug Screen. Data for the sgs1 mgt1 strain (AID 161);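 also: 0% = growth of cultures given vehicle only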; details: S. cerevisiae sgs1 mgt1 strain, hits give high values; at 50.0 µM unless noted
How it was run: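 Read-out: growth inhibition vs vehicle controls. Cells: mutant yeast strain deficient in DNA damage repair.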

[4] = NCI Yeast Anticancer Drug Screen. Data for the cln2 rad14 strain (AID 165);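 also: 0% = growth equal to vehicle treated cultures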; details: S. cerevisiae cln2 rad14 strain, hits give high values; at 50.0 µM unless noted
How it was run: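 The screen exposed genetically defined yeast (cln2 rad14) to test compounds and scored growth inhibition relative to vehicle-treated controls.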

[5] = NCI Yeast Anticancer Drug Screen. Data for the bub3 strain (AID 167); details: S. cerevisiae bub3 mutant strain, hits give high values; at 50.0 µM unless noted
How it was run: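 Inhibition values come from growth of compound-treated mutant yeast normalised to vehicle-treated controls.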

[6] = NCI Yeast Anticancer Drug Screen. Data for the mlh1 rad18 strain (AID 175); details: S. cerevisiae mlh1 rad18 strain growth inhibition, hits give high values; at 50.0 µM unless noted
How it was run: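 Compound-treated yeast growth, normalised to vehicle controls. Strain bears defined DNA repair mutations.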

Measured: growth inhibition

CCC(O)c1ccc(OCc2ccccc2)c(OC)c1 (configuration not stated)
inactive: [1] 7.35% | [2] -2.1% | [3] 24.6% | [4] -43.1% | [5] -4.05% | [6] 2.25%

Cc1cccc(OC(=O)NC2CCCCC2)c1
inactive: [1] 3.5% | [2] -4.25% | [3] -13.2% | [4] -72.3% | [5] 6.5% | [6] -13.3%

CC(C)(Br)C(Br)CCC(C)(Br)C(Br)CO (configuration not stated)
inactive: [1] 10.9% | [2] -0.7% | [3] -3.8% | [4] -12.1% | [5] 0.55% | [6] -1.3%

O=C(NO)/C(CC(=O)c1cccc(O)c1)=N\O
inactive: [1] -7.05% | [2] 10.1% | [3] -7.35% | [4] -8.55% | [5] -11.1% | [6] 5.5%

CCC1(CC)SC=C(C)NC1=O
inactive: [1] -4.65% | [2] -1.65% | [3] 12.6% | [4] -24.7% | [5] -14.7% | [6] 6.75%

CC(=O)/C=C/N1CCOCC1
inactive: [1] 3.25% | [2] -9.55% | [3] -9.6% | [4] -16.9% | [5] 19.6% | [6] -5.65%

Cc1cc(-c2cccc3ccccc23)[n+]([O-])cc1C
inactive: [1] 15.6% | [2] 1.15% | [3] 17.2% | [4] -16.3% | [5] -24.1% | [6] 11.8%

CC(=O)N1CCC(/C(C)=N/O)CC1
inactive: [1] 4.9% | [2] -10.1% | [3] -12.6% | [4] -33.8% | [5] -13.8% | [6] 0.45%

Cc1cn(C2CC(ON)C(CO)O2)c(=O)[nH]c1=O (configuration not stated)
inactive: [1] -8.1% | [2] -1.15% | [3] 23.2% | [4] 13.9% | [5] 6.25% | [6] -48%

N#Cc1c(O)c(N=Nc2ccc(Cl)cc2)c(=O)n2c1[nH]c1ccccc12
inactive: [1] 11.6% | [2] 14.2% | [3] 21.2% | [4] 28.9% | [5] 10.5% | [6] 18.7%

O=Nc1ccc2ccccc2c1N=Nc1ccccc1C(=O)O
active: [2] 72.5%
inactive: [1] 20.5% | [3] 45.6% | [4] 14.3% | [5] 53% | [6] 35.8%

CC(C(=O)O)c1ccc(-c2ccccc2)cc1 (configuration not stated)
inactive: [1] 10.6% | [2] 13.3% | [3] -1.85% | [4] -12.2% | [5] 1.4% | [6] 7.1%

O=C(O)/C=C/c1cccc(F)c1
inactive: [1] -16.6% | [2] -12.2% | [3] -4.9% | [4] -15.9% | [5] -17% | [6] 10.2%

C=CCC1(CN(C)C)CC/C(=C\c2cc(OC)c(OC)c(OC)c2)C1=O (configuration not stated)
inactive: [1] -8.7% | [2] -3.15% | [3] -26% | [4] -4.65% | [5] -9.85% | [6] 20.2%

O=C(NC12CC3CC(CC(C3)C1)C2)C(=O)c1c[nH]c2ccc(Cl)cc12
inactive: [1] -9.15% | [2] -10.6% | [3] -4.1% | [4] 21.8% | [5] 8.5% | [6] -9.15%

COc1cccc(N2C(=O)C3c4[nH]c5ccc(C)cc5c4C4CCC(C)CC4C3C2=O)c1 (configuration not stated)
inactive: [1] -10.7% | [2] -27.4% | [3] -29.1% | [4] -6.5% | [5] -23.1% | [6] -13.4%

Nn1c(CCCl)nc2c(Br)cc(Br)cc2c1=O
inactive: [1] 13.8% | [2] 2.9% | [3] -2.45% | [4] 3.25% | [5] 12.6% | [6] 8.5%

NC(=O)CCCCCCCCC(N)=O
inactive: [1] 10.7% | [2] 4.95% | [3] 9.65% | [4] -4.75% | [5] -1.4% | [6] 31.1%

Cc1cc(S(=O)(=O)Nc2nc(N)nc(N3N=CCC3C)n2)c(SCC(=O)O)cc1Cl (configuration not stated)
inactive: [1] -16% | [2] 6.25% | [3] 4.7% | [4] -7% | [5] -1.55% | [6] 2.1%

CCOC(=O)Cc1nc(/C(C#N)=C/c2ccco2)[nH]c(=O)c1C#N
inactive: [1] 2.4% | [2] 7.8% | [3] 30.9% | [4] 34.2% | [5] 8.15% | [6] 39.6%

Cc1ccc(C=NC23CC4CC(CC(C4)C2)C3)cc1
inactive: [1] -3.3% | [2] -28.6% | [3] -24.2% | [4] -24.9% | [5] -35.9% | [6] -20.4%

O=C(O)/C(Cc1cn[nH]n1)=N\O
inactive: [1] -20.3% | [2] -29.9% | [3] -51.7% | [4] -77% | [5] -39.4% | [6] -32%

CC(C)COC(=O)c1ccccc1
inactive: [1] 35% | [2] 7.95% | [3] 20.1% | [4] -18.4% | [5] -9.6% | [6] 3.6%

CNCCCn1c2ccccc2c2c3c(c(-c4ccsc4)cc21)C(=O)NC3=O
inactive: [1] -1.75% | [2] -8.7% | [3] -19.9% | [4] -4.3% | [5] -7.8% | [6] -40.5%

Oc1ccc(C(O)CN2CCCC2)cc1O (configuration not stated)
inactive: [1] -15.7% | [2] 10.9% | [3] -0.1% | [4] -36.1% | [5] 2.7% | [6] -15.3%

Nc1nnc2nc(CC(=O)c3cccc([N+](=O)[O-])c3)/c(=C/C(=O)c3cccc([N+](=O)[O-])c3)n12
inactive: [1] 33.5% | [2] 18.7% | [3] 12.2% | [4] 7.45% | [5] -4.8% | [6] 22.8%

Clc1cc(NCc2ccco2)ncn1
inactive: [1] -21.8% | [2] -6.3% | [3] -19.5% | [4] -3.9% | [5] 0.85% | [6] -11.2%

OC(CN1CCCC2CCCCC21)c1cc2c(c3ccccc13)CCCC2 (configuration not stated)
active: [1] 98.2% | [2] 96.7% | [3] 99.5% | [4] 93.7% | [5] 98.5% | [6] 99.5%

O=C1c2ccccc2C(=O)c2cc3nc4c5ccccc5c5ccccc5c4nc3cc21
inactive: [1] -35% | [2] -21.2% | [3] -27.2% | [4] -37.6% | [5] 3.35% | [6] -13.6%

COCS(=O)(=O)c1ccccc1
inactive: [1] 2.55% | [2] -6.1% | [3] 11.8% | [4] 14.3% | [5] 6.55% | [6] 0.15%

CC(O[Si](C)(C)C)C1C=CC(C)n2c(=O)n(-c3ccccc3)c(=O)n21 (configuration not stated)
inactive: [1] 4.65% | [2] -26.6% | [3] -34.3% | [4] -7.6% | [5] -55.6% | [6] -18.2%

NC(=O)c1ccc(-c2csc(=S)[nH]2)s1
inactive: [1] -1.9% | [2] -9.7% | [3] -15.5% | [4] -13.1% | [5] -19.1% | [6] -5.35%

CC1/C(=N\O)CC2C3(C)CCC2(C(C)C(=O)O)C(=O)C13 (configuration not stated)
inactive: [1] 4.75% | [2] 9.1% | [3] 2.2% | [4] 8.55% | [5] 8.9% | [6] 20.6%

O=C(Nc1ccc(Cl)cc1)Nc1nnc(-c2cccc(Cl)c2)o1
inactive: [1] 5.8% | [2] 5.75% | [3] 26.9% | [4] -51.9% | [5] 0.2% | [6] 15%

Cc1cc2c(c(C(=O)O)c1C)-c1cccc(Cl)c1C2=O
inactive: [1] -15.7% | [2] -2.3% | [3] -23.2% | [4] -20.2% | [5] -13.3% | [6] -27.4%

Cc1ccc(C)c(Nc2c(C)ccc(C)c2C(=O)O)c1
inactive: [1] -5.3% | [2] -1.05% | [3] 12.4% | [4] 14% | [5] -10.1% | [6] -12.6%

CC(C)=CCNc1ncnc2c1ncn2CCC(=O)O
inactive: [1] -23.9% | [2] -4.6% | [3] -57% | [4] -4.45% | [5] -9.85% | [6] -28.9%

CN(C)CCCNC(=O)N/N=C/c1ccccc1
inactive: [1] 13.9% | [2] -13.8% | [3] -13.8% | [4] -6.3% | [5] -39.7% | [6] -21.1%

COc1ccc(C(=O)CCC2(C)OCCO2)cc1OC
inactive: [1] 27.3% | [2] 5.8% | [3] 18.9% | [4] 8.4% | [5] 21.9% | [6] 17.5%

Nc1ccc2c(c1)C(=O)c1cc(Cl)cc(Cl)c1-2
inactive: [1] 0% | [2] -4.75% | [3] -0.5% | [4] -44% | [5] 7.05% | [6] 2.25%

C[N+](C)(C)CC1CCC/C1=N\OC(=O)c1ccccc1 (configuration not stated)
inactive: [1] -17.8% | [2] 1.85% | [3] 11.8% | [4] 12.8% | [5] 14.2% | [6] -2.7%

O=C(NCC1CC1)c1cccs1
inactive: [1] -41.4% | [2] -50.9% | [3] -18.9% | [4] -23.6% | [5] -21.6% | [6] -50.4%
